In all, about 59,000 sequences were measured (the read-out: median about -0.00055, lowest 2% from about -2 on). The full list was thinned out, with the lowest values kept by preference.
Assay: Identification of proteins required for the processing of the EWS-FLI1 nascent transcript;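 note: robust z of luciferase light less the median z of siRNAs with the same seed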
Conditions: TC32 Ewing sarcoma NR0B1-luc vs CMV-luc (EWS-FLI1 target promoter against control promoter), 48 h; screened at 20 nM (by protocol)
Method in brief: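 Three siRNAs per gene, each in a separate well at 20 nM, were transfected into TC32 cells bearing either reporter construct. Luminescence was measured two days on, and per-gene comparison relied on seed-corrected Z values.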

Going from UAGGAUUAAAUUAAUCCUC against GNE to UAAAGGCAUAGUUUCCCUG against RGS7BP, the seed-corrected z-score falls from -0.0404 to -2.71.

Going from AAAGGUGCAGAAGUUCUGU against LOC646484 to UCCAGUUCCAGAACUAUCU against HES2, the seed-corrected z-score rises from -1.37 to 0.537.

First: AAACGGUCCAGGUAAUUCA against CCND2
Second: UCUCGUUCCACCAGAUCCG against OGFR
The seed-corrected z-score of the first is lower: -1.57 for the first, 2.21 for the second.

Compared with AGUUGUAGAAGAACGAAUC against PSMD2, UUGGGUUUCGGACCUCUCU against CBX7 is higher in seed-corrected z-score: -3.28 for the first, 0.219 for the second.

Going from UAUCCUUCAACCAUUCUGG against DYX1C1 to UAUAUGACACCUGCUGUGG against NGFR, the seed-corrected z-score falls from 0.0057 to -1.33.

First: AUUGCAGUCACGAUGAUGG against OR52I2
Second: UAAUGUCCAAGAUGGUCAC against CELSR1
The seed-corrected z-score of the first is lower: -1.16 for the first, 0.481 for the second.

First: UUCUGAAUCAAAGUUGUUC against CBLN1
Second: UGUAUAACCUGGCUCUCUG against FAM45BP
The seed-corrected z-score of the first is higher: 0.758 for the first, -0.888 for the second.

First: UAGGAUGGAACAUCAAUCU against WASH5P
Second: UAUGCUCAAAUACCUUUGC against CAT
The seed-corrected z-score of the first is lower: -2.88 for the first, 0.148 for the second.

Compared with UAGUGCUUAUCCUAGAAUC against KLK8, AAACUACCCAAUUGUAAUC against OR9A4 is lower in seed-corrected z-score: 0.915 for the first, 0.66 for the second.

Compared with AUGGUCUUGCCAUCUACCG against RABL2A, AUCAAUUUGUCCUCCAUCC against RNPS1P1 is higher in seed-corrected z-score: -2.05 for the first, -0.331 for the second.

First: GACAUGGCAGUGAGCUUCC against CBX2
Second: UGCUCAAUCUGAUAGAUGG against TP63
The seed-corrected z-score of the first is lower: -0.4 for the first, -0.257 for the second.

Going from UGUUUGAUCUGUAAAAUGG against C15orf32 to AUGAUGUUCCUUGAAGUUC against DHRS2, the seed-corrected z-score rises from -1.58 to -0.594.

Going from UCUCAUCCAGGUACCAGCC against FTCD to AGCUGUUCAAUGUCAAAGC against INMT, the seed-corrected z-score falls from -0.292 to -4.2.

Going from UGACAUACCAGAGGAAGUG against PLEKHH1 to UUGUUGACCAUAGCUACUC against EWSR1, the seed-corrected z-score falls from -0.0437 to -4.01.

Going from AUAGAUACAGGUGAUGCAG against EGLN2 to UACUCUCACAGCUUGCACC against KCTD18, the seed-corrected z-score falls from 1.45 to -0.258.

Going from UUGGGAAGCAGGUGCAUGC against LAIR1 to UAGAGGCACCGAGUCAACG against DBF4B, the seed-corrected z-score rises from -2.03 to 0.153.

Going from UGAGUUCCGACACUCCAUC against EIF4EBP1 to UCUGCUUUCUGUACCCGAC against GATA3-AS1, the seed-corrected z-score falls from 0.187 to -2.32.

First: UUUGUUACAAGCACCUACU against LOC730179
Second: ACAGGUGCAUUGGACUUGG against KCTD15
The seed-corrected z-score of the first is higher: 0.536 for the first, -3.06 for the second.

Going from UUGAUCACCUCAGAGGCCG against USE1 to UUAUGCUAAAAUCUACUCC against TNKS2, the seed-corrected z-score rises from -1.2 to -1.04.

Going from AAUAGGUGUAAGUCCGUGC against NR5A2 to UUAGUCCAGAGGUUUCAUC against PCAT18, the seed-corrected z-score rises from -2.54 to -0.77.

Going from UCACAAUUUAGUGUAAUAG against ETFBKMT to UCGGUAAUCCGGGUGAAGC against FGF14-AS2, the seed-corrected z-score falls from 0.195 to -0.163.

Compared with UCCUGGAUUGGGAAGGUGC against C9orf172, UGCAGUAGAAUUUACACGC against RB1 is lower in seed-corrected z-score: -0.383 for the first, -2.42 for the second.

Compared with UUUGCUAUCAGGGAACAUC against SPRR2B, UGAUGGUAGAGUUCCAGUG against MYBL2 is lower in seed-corrected z-score: -0.452 for the first, -0.637 for the second.

Compared with UUGCUUAUGAGCUUGAUGG against MAST1, UAAGCGGUUCAUGCUGUGG against CPA5 is higher in seed-corrected z-score: -2.39 for the first, -0.872 for the second.

Going from UAGUGGAAGACGGAAAAGU against SFN to AGUAUAACCAGUGGGAGGC against EWSR1, the seed-corrected z-score falls from -0.0924 to -5.73.

Compared with UAUCUGAAGAUCUAGACUC against ZNF280D, UCCUUGACCAGAAAUCUCA against TRIM31 is lower in seed-corrected z-score: -0.0696 for the first, -0.472 for the second.

Compared with UACGUCAAACGGAACUUCC against LRPPRC, UCAUGUAUAAACAGUCGCC against ALDH7A1 is higher in seed-corrected z-score: -0.194 for the first, 0.368 for the second.

Going from UUAGCAUGAUGAUCAAGGC against LIN28B to UUAUAUAUCUCCUGGAGCG against AGPAT3, the seed-corrected z-score falls from 0.22 to -0.537.

Compared with UGAGUUUCGAGAGCACAGU against MID1IP1, AAACUUUCUCCUUAAGGCC against PRR11 is higher in seed-corrected z-score: -3.02 for the first, -0.21 for the second.

First: UUGCAAUUGAAUUCACAGC against SRI
Second: UGAAGGAUUUGUGACAUAC against ZFP28
The seed-corrected z-score of the first is higher: -0.0706 for the first, -0.0712 for the second.

Compared with UGUGGUUCCAAGGCACGUC against CCER2, UUCCUUGGGCCCUAUAUGU against FAM168A is higher in seed-corrected z-score: -2.12 for the first, -0.129 for the second.

Compared with AACGUAGAAAAGCAUAUCG against DENND5B, UAUCUUGCUGGUGUGUGUG against MAX is lower in seed-corrected z-score: -0.0535 for the first, -0.878 for the second.

Compared with AUAGGCUUUAUCAAGAUCG against MPP5, UGAAUUUCUCGAAUCUGUG against SF3B1 is lower in seed-corrected z-score: 0.288 for the first, -4.69 for the second.

Going from UGACCGAUGACAGGUAUCU against MRGPRX3 to UUUUGAGUGGGUAUCAACC against VIM, the seed-corrected z-score rises from -0.02 to 0.533.

Going from UUCUGUGCUACUUUGUGCU against SSR3 to UCCCUGAAUAGUGUGACAG against CCDC103, the seed-corrected z-score falls from 1.19 to 0.246.

First: UUACAUCCAAUUGUAAAGG against C5orf22
Second: UUUGCGAAACUCCAAGUCC against LMNB1
The seed-corrected z-score of the first is lower: -2.74 for the first, -0.159 for the second.

Going from AAAAAUAUCUGUGAUUCUG against WNK1 to UAGGCAUCGAUGUGGAAGC against TELO2, the seed-corrected z-score rises from 0.399 to 2.04.

First: UCAGCAGAUCUUGACAGUC against LYZL6
Second: CUGCUUCUGAGCGUUUGCG against MED14OS
The seed-corrected z-score of the first is higher: 0.253 for the first, -2.09 for the second.

First: UUGCCGUAUAGGUAGUUUG against NPTX2
Second: UAGGCGACGCCCUUUUUCU against H3.X
The seed-corrected z-score of the first is lower: -0.552 for the first, -0.0707 for the second.

Going from UUUGAGUCCUCAUGGGUGG against GTF3C4 to UAGGUGUUGAUGAUCUCCC against XAB2, the seed-corrected z-score falls from 1.63 to -2.44.

First: UUUGUCUCUGCGGAGGUUC against EIF3D
Second: UGAUUAGUCACCAAAGUCC against ATF7IP
The seed-corrected z-score of the first is higher: -0.479 for the first, -1.24 for the second.

Going from UACUGUCGAACUUUGCCUG against HEPH to UCACUAGCAAGGUUCUCCC against LARP4B, the seed-corrected z-score rises from -1.6 to 0.24.

First: UAAUGUACUUGAUCGCAGC against ASCL3
Second: AUAGUUGCCGGUGCUCACC against PICK1
The seed-corrected z-score of the first is higher: -1.12 for the first, -3.04 for the second.

Compared with UACUGUAUAGGAAACGAUC against ESPL1, UCGCUGUCCUUUAAGAGGC against NKAIN4 is lower in seed-corrected z-score: -0.0398 for the first, -0.183 for the second.

Going from AUCGGGAAGAGAGUGUAUC against PTAFR to CAAGUGGAUCGAGCUUGCG against RPL29P12, the seed-corrected z-score falls from 0.45 to 0.225.

Compared with UGACUCAAAACUACCAUCC against CCNA2, AUCUCUUUUAUCAGGGUUG against VEGFB is lower in seed-corrected z-score: -0.751 for the first, -2.11 for the second.

Compared with AACGAUUUUAUCCAAAAUG against FBXO25, UAUAUGUCUCGCAUUUGCC against TRE17 is lower in seed-corrected z-score: 0.881 for the first, -1.17 for the second.

First: AUCGCAAUAAUUUCAUCUG against NOL8
Second: UACGUUAGUUUUGACACGC against RALY
The seed-corrected z-score of the first is higher: -0.121 for the first, -0.653 for the second.

First: UGCUAUAGCACCAACAGCC against CLCN5
Second: UUGGGUUCUACAAGCUUCC against SDE2
The seed-corrected z-score of the first is lower: -2.8 for the first, -0.135 for the second.

First: AAGAUGUCUGUGGUCAUGG against PLCB2
Second: UUACUAGAAUCCUCAAUUG against OXR1
The seed-corrected z-score of the first is higher: 1.04 for the first, -0.746 for the second.

Going from UAAAGAUCAAUUCGCUUUG against GLRB to UGAAGGUUCAGAGUGCAAC against ISG20L2, the seed-corrected z-score falls from -0.775 to -0.949.

Going from UUCUGGAUUAGAAAGGUUC against NKRF to UCCUUGUCGAACAUGAGCC against NTNG2, the seed-corrected z-score falls from 0.43 to -2.93.

Compared with UGCACAUCCUUGUCUAUGC against SGSM2, UUACAUUCUGAGCCCAUCC against HTR7 is lower in seed-corrected z-score: 0.184 for the first, -0.311 for the second.

Compared with UUAGUUAUAACAUAUGACU against LINC00900, ACAAUGGAAAGCACCUUCC against RINL is higher in seed-corrected z-score: -0.697 for the first, 0.198 for the second.

First: UCCCAGUUGUGGAUGAUCC against PLEKHM1
Second: UAAAGACUACAAGCACAGC against OR51B5
The seed-corrected z-score of the first is higher: -0.204 for the first, -2.14 for the second.

Going from UUCAGUACAUCUCUGCAGG against RDH12 to UUCAUCACAACCUUCCGUG against TLR5, the seed-corrected z-score rises from 0.532 to 0.937.

Compared with UUCCAGGUCACCAACCACC against IFITM5, UUCUGCAUAAGUAGUUUUC against INIP is lower in seed-corrected z-score: -0.607 for the first, -2.13 for the second.

First: UGCUUAGCUUCUUUAACCC against PLIN2
Second: UCCUGAACAGGCUUAUCCC against AXIN1
The seed-corrected z-score of the first is lower: 0.638 for the first, 0.946 for the second.

First: UGAUCUCCAAUCACAUGCC against ARFGEF2
Second: UCGUUUACAAACAUGAGUC against MPDZ
The seed-corrected z-score of the first is lower: -0.117 for the first, 0.35 for the second.

First: UUCUGACCAAGCAAACUCG against SF3B1
Second: AUUGAUGUAUGACUCUUCC against DDX55
The seed-corrected z-score of the first is lower: -2.7 for the first, -0.91 for the second.

Going from UUCUUUGCCUCGCUUAUUC against OLFML2B to UAUCUGAGGAGUUCUGACC against SLC22A2, the seed-corrected z-score falls from 0.806 to 0.452.

First: AAAUGUCUUAGGGAUUGGG against ITPRIPL1
Second: UCUCCAAGAAGUUCACUGG against SOX6
The seed-corrected z-score of the first is lower: -2.1 for the first, 0.406 for the second.

Compared with UCUGUUGCUGCCUAAACUC against TMEM198B, UAUAGAACAAGGUAAAUCC against MTF2 is lower in seed-corrected z-score: 0.298 for the first, 0.208 for the second.

First: UUCUAUCAAAUAUCCUUUG against LOC400940
Second: UAGGAAAUCAUCUCCCUCC against TMEM169
The seed-corrected z-score of the first is higher: -0.132 for the first, -3.9 for the second.

Going from UACCCAUAUAUUUAAAGCC against PQLC3 to UUUUCAUUUACGGAACCCG against SMOC2, the seed-corrected z-score falls from 0.395 to 0.202.

Going from UCAGAAGUAACAGCAGAUC against FANCG to UCAUAGUGCAGGUAGAGCC against TRIM50, the seed-corrected z-score falls from 0.307 to -0.491.

Sequence AUAGAAGUCAACCUCAUUC against CASQ2 has a seed-corrected z-score of 0.181.
